# Assay results taken from PubChem BioAssay (NCATS).
# Inconclusive results are not listed. Unmarked numbers belong to inactive results. The source made the active and inactive calls. Calls follow the shape of the dose curve; as a rule, active = well fitted inhibition curve with a large enough effect; inconclusive = small, poorly fitted or top-dose-only effect; inactive = flat fitted curve, though single readings scatter.
# Tested on: PC49
# Assay: qHTS profiling for inhibitors of Plasmodium falciparum proliferation (AID 504749); also: nearly all actives have a fitted effect of over 60% in size;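 as to activity, negative = inhibition: 0% = DMSO vehicle and full inhibition = artemisinin control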
# Conditions: P. falciparum in erythrocytes, SYBR Green DNA, 72 h; series mostly up to 28.7 µM; activity, negative = inhibition: at the top concentration
# How it was run: (§1)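 Each compound contacts P. falciparum-infected red blood cells for 72 h at 37 C; lysis buffer (Tris, EDTA, saponin, Triton X, SYBR Green I) is added and fluorescence measured next morning; values normalized to controls.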
# Potency is read from the fitted curve at half-maximal effect.
row,Compound,"activity, negative = inhibition"
1,CC(c1cc2ccccc2s1)N(O)C(N)=O (stereo not drawn),7.88%
2,CNC[C@H](O)c1cccc(O)c1,3.17%
3,O=NN(CCCl)C(=O)NCCCl,5.54%
4,Cc1c(C)c2c(c(C)c1O)CCC(C)(COc1ccc(CC3SC(=O)NC3=O)cc1)O2 (stereo not drawn),-4.38%
5,O=c1n(CCCN2CCN(c3cccc(Cl)c3)CC2)nc2ccccn12,13.3% [at 12.8 µM]
6,Cc1[nH]c(=O)c(C#N)cc1-c1ccncc1,-2.56%
7,N=c1nc(N2CCCCC2)cc(N)n1O,6.85%
8,CC(C[N+](C)(C)C)OC(N)=O (stereo not drawn),11.8%
9,CCCCNc1cc(C(=O)O)cc(S(N)(=O)=O)c1Oc1ccccc1,10.1% [at 12.8 µM]
10,Cc1cn[nH]c1,1.02%
11,CC(C)NCC(O)COc1ccc(COCCOC(C)C)cc1 (stereo not drawn),0.566%
12,Cc1[nH]c(=O)c(C#N)cc1-c1ccc2nccn2c1,1.93%
13,CC(=O)Oc1ccccc1C(=O)O,0.633%
14,CCc1ccc(CCOc2ccc(CC3SC(=O)NC3=O)cc2)nc1 (stereo not drawn),9.65%
15,NC(=O)c1cnccn1,0.571%
16,O=C1CCC(N2C(=O)c3ccccc3C2=O)C(=O)N1 (stereo not drawn),10.6%

# Tested on: SC27B
# Assay: as above
# Conditions: P. falciparum in erythrocytes, SYBR Green DNA, 72 h; series mostly up to 28.7 µM; activity, negative = inhibition: at the top concentration
# How it was run: as §1
Compound,"activity, negative = inhibition",Potency
CC(c1cc2ccccc2s1)N(O)C(N)=O (stereo not drawn),-0.191%,–
CNC[C@H](O)c1cccc(O)c1,12.7%,–
O=NN(CCCl)C(=O)NCCCl,3.07%,–
Cc1c(C)c2c(c(C)c1O)CCC(C)(COc1ccc(CC3SC(=O)NC3=O)cc1)O2 (stereo not drawn),–,10 µM (active)
O=c1n(CCCN2CCN(c3cccc(Cl)c3)CC2)nc2ccccn12,0.627% [at 12.8 µM],–
Cc1[nH]c(=O)c(C#N)cc1-c1ccncc1,6.2%,–
N=c1nc(N2CCCCC2)cc(N)n1O,3.1%,–
CC(C[N+](C)(C)C)OC(N)=O (stereo not drawn),6.27%,–
CCCCNc1cc(C(=O)O)cc(S(N)(=O)=O)c1Oc1ccccc1,5.97% [at 12.8 µM],–
Cc1cn[nH]c1,11.2%,–
CC(C)NCC(O)COc1ccc(COCCOC(C)C)cc1 (stereo not drawn),2.1%,–
Cc1[nH]c(=O)c(C#N)cc1-c1ccc2nccn2c1,0.988%,–
CCOC(=O)C1=C[C@]2(CC)CCCN3CCc4c(n1c1ccccc41)[C@@H]32,–,12.6 µM (active)
CC(=O)Oc1ccccc1C(=O)O,6.26%,–
CCc1ccc(CCOc2ccc(CC3SC(=O)NC3=O)cc2)nc1 (stereo not drawn),8.71%,–
NC(=O)c1cnccn1,2.52%,–
O=C1CCC(N2C(=O)c3ccccc3C2=O)C(=O)N1 (stereo not drawn),0.992%,–
